Compounds with a hit are over-represented: about 6.9% of the library has one in this group of screens.
Giardia kill = kills Giardia lamblia | actives 0.15% (n = 340,000) | Giardia lamblia trophozoite viability | AID 540267 | activity change, % at 7.66 µM, hits read low; in the data active = activity change below about -80%; inconclusive = between about -30% and that limit;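 note: parasites exposed to compound for two days anaerobically before the ATP read; % is set by controls: 0 for no effect and ±100 for the full control effect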
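Luminescent ATP signal served as the viability read-out, measured 15-30 min after adding ATP detection reagent to trophozoites that had been incubated with compounds for 48 hrs at 37 deg C anaerobically at 100 cells/well.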
MCF10A rereplic = DNA re-replication induction in MCF 10a cells. MCF 10A DNA re-replication, Hoechst nuclear intensity, 48 h. Potency, µM (highest dose often 46.1 µM), without a hit: top-dose activity, positive = re-replication, hits mostly activators. actives 2.9% (n = 350,000); note: potency is the fitted concentration of half-maximal effect; % of control where 0% means no effect; nearly all actives have a fitted effect of over 50% in size
S-ASM inh = inhibitors of human secretory acid sphingomyelinase; P17405; placental ASM, HMU-PC fluorogenic substrate, 60 min; Potency, µM (series often up to 57.5 µM), without a hit: at the top dose activity change, negative = inhibition, actives largely listed as inhibitors; actives 0.006% (n = 340,000); AID 504937; note: potency is the fitted concentration of half-maximal effect
Target sequence (P17405 47-631 limits assumed): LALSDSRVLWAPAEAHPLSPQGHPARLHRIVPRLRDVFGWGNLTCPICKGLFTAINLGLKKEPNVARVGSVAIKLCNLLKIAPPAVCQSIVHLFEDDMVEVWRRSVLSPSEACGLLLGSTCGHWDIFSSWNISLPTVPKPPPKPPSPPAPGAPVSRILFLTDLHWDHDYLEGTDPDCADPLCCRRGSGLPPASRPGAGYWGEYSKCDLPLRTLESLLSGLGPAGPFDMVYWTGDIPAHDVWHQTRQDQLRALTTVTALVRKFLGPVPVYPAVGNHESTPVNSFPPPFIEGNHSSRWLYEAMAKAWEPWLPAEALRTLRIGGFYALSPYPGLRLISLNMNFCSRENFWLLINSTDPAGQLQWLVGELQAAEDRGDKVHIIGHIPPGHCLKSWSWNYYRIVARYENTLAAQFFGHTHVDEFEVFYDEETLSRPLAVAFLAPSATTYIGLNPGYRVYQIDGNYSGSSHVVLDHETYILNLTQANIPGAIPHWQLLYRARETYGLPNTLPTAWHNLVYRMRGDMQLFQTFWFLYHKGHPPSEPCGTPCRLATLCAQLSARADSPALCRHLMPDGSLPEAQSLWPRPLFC
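Human placenta-derived ASM enzyme was preincubated with compound for 10 minutes at room temperature, then given fluorogenic substrate HMU-PC0 (9 uM final) for 60 minutes at 37 °C; a pH 10 stop preceded fluorescence reading at Ex 386/Em 447 nm.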
SW480 rerep = induces DNA re-replication in SW480 colon adenocarcinoma cells; actives 1.8% (n = 340,000); SW480 DNA re-replication, Hoechst DNA content imaging, 48 h; Potency, µM (doses to about 46.1 µM), without a hit: at the top dose re-replication activation, actives largely listed as activators; AID 624297; note: potency is the fitted concentration of half-maximal effect; % of control where 0% means no effect; nearly all actives have a fitted effect of over 55% in size
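First, 250 cells per well were seeded. Next, compound or vehicle (23 nL) was pinned in, plates sat 48 hr at 37 C. Finally Hoechst was added for 40 min before fluorescence scanning.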
KB-3-1 tox = KB-3-1 parental cell cytotoxicity; KB-3-1 viability, CellTiter-Glo ATP luminescence, 72 h; Potency, µM (doses to about 46.1 µM), actives largely listed as cytotoxic; actives 1.4% (n = 400,000); AID 1347075; note: potency is the fitted concentration of half-maximal effect; % is set by controls: 0 for no effect and ±100 for the full control effect; nearly all actives have a fitted effect of over 60% in size
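Multi-concentration cytotoxicity screen in KB-3-1 cells grown in DMEM lacking phenol red with 10% FBS. After 72 h at 37 °C with compound, ATP-dependent luminescence was recorded.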
KB-V1 cytotox = KB-V1 MDR subline cytotoxicity; KB-V1 MDR cells viability, CellTiter-Glo, 72 h; Potency, µM (series often up to 46.1 µM), most hits filed as cytotoxic; actives 3.4% (n = 400,000); AID 1347076; note: potency is the fitted concentration of half-maximal effect; % is set by controls: 0 for no effect and ±100 for the full control effect; nearly all actives have a fitted effect of over 60% in size
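Cells of the MDR subline KB-V1 are plated, dosed with compound at multiple concentrations, and incubated 72 h at 37 degrees C; CellTiter-Glo is then added and luminescence read after 10 min.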
* hit, by the source's call; i = inactive; ? = inconclusive; . = no result given. Unless noted, calls come from the whole dose curve; as a rule, active = well fitted curve in the direction sought with a large enough effect; inconclusive = small, poorly fitted or top-dose-only effect, or another doubt; inactive = no such curve, though single readings can be large; an effect the other way counts as inactive or inconclusive.

SMILES | Giardia kill | MCF10A rereplic | S-ASM inh | SW480 rerep | KB-3-1 tox | KB-V1 cytotox
N=c1nc(-c2ccccc2)n(-c2ccccc2)s1 | 14 | . | . | . | i | ?
O=C(CSC1=N/C(=C/c2ccc(Cl)c(Cl)c2)C(=O)N1c1ccccc1F)NC1CC1 | 4 | 15µM* | i | ? | i | 15µM*
O=C1C=C(N(CCO)Cc2ccccc2)c2ccccc2C1=O | 0 | 6.5µM* | -4% | 15µM* | ? | 18µM*
CC(C)c1ccc(Nc2nc3ccc(C(=O)c4ccccc4)cc3n3cnnc23)cc1 | . | . | . | . | i | ?
COc1cccc(C2CC(=O)Nc3c2ccc(C)c3C)c1OC (configuration not stated) | . | . | . | . | i | i
COc1ccc(CC(=O)Oc2ccc(F)cc2)cc1 | 20 | 0.65µM* | 2% | 6% | i | ?
COc1cc(C(=O)Nc2ccc3c(c2)N(C(=O)CCN(C)C)c2ccccc2CC3)cc(OC)c1OC | -3 | 13µM* | 2% | ? | i | ?
CCOC(=O)c1[nH]c(C)c(CCC(=O)NCc2ccc(CC)cc2)c1C | . | . | . | . | i | i
CN(C)C1CCC(CC2CCc3ccccc32)CC1 (configuration not stated) | . | . | . | . | i | i
COc1cc(OC)cc(C(=O)Nc2nnc(NC(=S)Nc3ccccc3)s2)c1 | 7 | 10µM* | -22% | 9% | i | i
Cc1cnc2ccc3ccccc3c2c1C | . | . | . | . | 5.2µM* | i
Cc1cccc(-c2nnc(SCC#N)n2-c2cccc(Cl)c2)c1 | -7 | 16% | -3% | -5% | i | ?
CCCCSc1nnc([C@H](C)NC(=O)OC(C)(C)C)o1 | -6 | 16% | 2% | -3% | i | 13µM*
COc1cc(N(C)C)c(OC)cc1/C=C1\Cc2ccccc2C1=O | . | . | . | . | i | i
CCOC(=O)CN1N=C(/C=C/c2ccc(OCC)cc2)CCC1=O | 10 | -1% | -7% | 2% | i | ?
Cc1ccccc1NC(=O)c1ccc(CN2CCC(Cc3ccccc3)CC2)cc1 | 24 | ? | -1% | ? | ? | 15µM*
O=C1CCCC2=C1C1(CCCC1)N=C(Nc1nc3ccccc3s1)N2 | -27 | ? | 90% | -3% | i | i
COC(=O)c1cc(OC)c(OC)cc1NC(=O)c1ccco1 | 4 | 3% | -7% | 10% | i | ?
COc1ccc(CN(Cc2ccccn2)C(=O)CN2C(=O)C(C)Oc3ccccc32)cc1 (configuration not stated) | 22 | 28% | -1% | 14% | i | 2.1µM*
Cc1[nH]c2ccccc2c1C(c1c[nH]c2ccccc12)c1c(C)[nH]c2ccccc12 | . | . | . | . | i | i
CC(C)c1ccc(Nc2nc(Cl)nc(NCc3ccco3)n2)cc1 | 0 | 23µM* | -1% | 5.8µM* | ? | i
COc1ccc(CNC(=O)c2cc3c(=O)n4cccc(C)c4nc3n(CC3CCCO3)c2=N)cc1 (configuration not stated) | -15 | 8.2µM* | 282% | 4.1µM* | i | i
COc1cccc(-c2c(-c3ccccc3OC)ncn2Cc2cccc(-c3ccccc3)c2)c1 | . | . | . | . | ? | 13µM*
Cc1cccc(S(=O)(=O)C(C#N)c2nc3ccccc3nc2N2CC(C)OC(C)C2)c1 (configuration not stated) | -8 | 0% | 47% | -6% | ? | ?
Cc1nc2cccnc2n1-c1cccc(C(=O)NCCN(C)C)c1 | . | . | . | . | i | i
SMILES | Giardia kill | MCF10A rereplic | S-ASM inh | SW480 rerep | KB-3-1 tox | KB-V1 cytotox
CCNC(=S)N(Cc1ccco1)Cc1cc2cc(OCC)ccc2[nH]c1=O | 12 | ? | 29% | -34% | i | ?
Cc1ccc(CNCc2c(C(=O)O)c(C)n(Cc3ccc(C)cc3)c2C)cc1 | . | . | . | . | i | ?
Cc1ccc(C(=O)N2CCCC(c3ccc(Cl)cc3)=N2)cc1 | -13 | 18µM* | -16% | ? | i | i
Cc1cc(Br)ccc1NC(=O)c1c(C)oc2ncnc(N3CCCCC3)c12 | . | . | . | . | i | i
CC(=O)Nc1ccc(SCC(c2ccccc2)N2CCN(CC(C)C)CCC2=O)cc1 (configuration not stated) | -1 | . | . | . | . | .
CC1CCCN(C(=O)c2ccc(Br)c(S(=O)(=O)N3CCOCC3)c2)C1 (configuration not stated) | 0 | -2% | 3% | -4% | i | i
Cc1c(/C=N/NC(=O)CNc2ccccc2)c2ccccn2c1C(=O)c1ccccc1 | -16 | ? | -16% | -14% | ? | 3.7µM*
COc1ccccc1OCC(=O)N(Cc1nc(-c2ccccc2)no1)C1CCCCC1 | -5 | 16% | -4% | 11% | ? | 16µM*
COc1ccc(C2=CC(c3c(C)nn(-c4ccccc4)c3Cl)n3nnnc3N2)cc1OC (configuration not stated) | -17 | ? | 85% | ? | 16µM* | 21µM*
C=C(C)c1cccc(C(C)(C)NC(=O)Nc2cc(C)ccc2OC)c1 | -15 | 12% | -4% | 6% | i | 8.2µM*
Cc1cccn2c(=O)nc(SCC(=O)NC3CCCC3)nc12 | 2 | 0% | 4% | 18µM* | i | i
O=C(CCN1CCCC1)c1cccs1 | 23 | 23µM* | 2% | 103% | i | i
COc1ccc(NC(=O)CC2C(=O)N(c3cccc(OC)c3)C(=O)N2CCc2cccs2)cc1 (configuration not stated) | . | . | . | . | i | i
CC(OC(=O)c1c2c(nc3ccccc13)/C(=C\c1ccc3c(c1)OCO3)CCC2)C(=O)Nc1ccc(S(N)(=O)=O)cc1 (configuration not stated) | -3 | 3.3µM* | 94% | 21µM* | i | i
CCOCCCNC(=O)c1[nH]c2cc(C)ccc2c1Sc1ccc(Cl)cc1 | . | . | . | . | i | i
CCOc1ccc2nc(NC(=O)CSc3ccc(Cl)cc3)sc2c1 | -3 | 13% | -14% | 2% | i | ?
COc1cccc(CN(C)CC(=O)NC(=O)NCc2ccccc2)c1 | 3 | 19% | 3% | -3% | i | 21µM*
CN(C)c1ccc(/C=N/NC(N)=S)cc1[N+](=O)[O-] | ? | -5% | -2% | -14% | 15µM* | 6.5µM*
COc1cc(C(=O)N/N=C(\C)Cc2ccccc2)cc(OC)c1OC | 4 | 2.1µM* | 1% | 2.6µM* | i | i

Bioassay records from PubChem BioAssay.
